Bioassay records: PubChem BioAssay, National Center for Advancing Translational Sciences (NCATS)
p53null 39C tox – selectivity test: cytotoxicity in p53 null cells, nonpermissive temperature; hit rate 0.97% among 55,000; H1299 p53-null (neo) cells, 39C, ATPlite viability, 24 h; Potency, µM (doses to about 46.1 µM), without a hit: top-dose activity, negative = cell killing, hits mostly cytotoxic;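 further: potency means the concentration at half of the fitted maximal effect; 0% = DMSO only and -100% = full killing by 100 µM tamoxifen; nearly all actives have a fitted effect of over 50% in size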
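ATP-luminescence viability readout (ATPlite, 20 min RT) after 24 hr compound treatment at 39C of H1299-neo or H1299-p53A138V cells; titration up to 46 uM; normalized to DMSO and 100 uM tamoxifen; Hill-fit AC50.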
FH mod – Identification of activators of human fumarate hydratase by quantitative high-throughput screening | FH coupled MDH/diaphorase resazurin fluorescence, 15 min | Potency, µM (doses to about 79.9 µM), for inactives: at the top dose activity change, negative = inhibition, hits mostly inhibitors | hit rate 0.22% among 54,000; further: potency means the concentration at half of the fitted maximal effect; on the % scale 0 is the no-effect control and ±100 the full control effect; the screen sought activators but most active calls are inhibition curves; nearly all actives have a fitted effect of over 45% in size
NTMT1 inh – blocks human N-terminal methyltransferase 1 activity | hit rate 2.5% among 59,000 | NTMT1 MTase-Glo SAH luminescence, purified enzyme | Potency, µM (series often up to 114 µM), for the others: at the top dose activity change, negative = inhibition, actives largely listed as inhibitors | Q9BV86;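 further: potency means the concentration at half of the fitted maximal effect; plate controls were DMSO vehicle for no effect and no enzyme for full effect; nearly all actives have a fitted effect of over 65% in size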
Target sequence (Q9BV86 whole entry, looked up): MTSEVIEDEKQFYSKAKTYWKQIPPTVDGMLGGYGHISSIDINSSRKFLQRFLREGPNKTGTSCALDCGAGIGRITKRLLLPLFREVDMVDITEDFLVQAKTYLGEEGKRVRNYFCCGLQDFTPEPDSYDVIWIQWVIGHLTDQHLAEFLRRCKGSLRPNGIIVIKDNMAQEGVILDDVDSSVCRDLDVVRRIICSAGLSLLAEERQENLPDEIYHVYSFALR
GALC G270D up – galactocerebrosidase G270D activity enhancement, cell-based. P54803. 145M-Twi-hGALC-G270D cells, HMU-beta-Gal fluorescence, 48 h. Potency, µM (highest dose often 57.5 µM), hits mostly activators. hit rate 0.1% among 45,000; further: potency means the concentration at half of the fitted maximal effect; 0% is about no effect; nearly all actives have a fitted effect of over 65% in size
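qHTS, 1536-well; 145M-Twi-hGALC-G270D cells (WT line also made) in DMEM/F12 + 10% FBS; compound incubation on live cells; HMU-β-gal 0.1 mM final, pH 5.2, NaTC; carbonate stop; fluorescence increase = enhanced residual activity.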
p53null 32C tox – kills p53 null cells at the permissive temperature; H1299-neo p53 null cells, ATP luminescence, 24 h, 32C; Potency, µM (titrated, usually from 46.1 µM), for inactives: top-dose activity change, negative = cytotoxicity, hits mostly cytotoxic; hit rate 0.62% among 55,000;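 further: potency means the concentration at half of the fitted maximal effect; 0% = DMSO only and -100% = full killing by 100 µM tamoxifen; nearly all actives have a fitted effect of over 55% in size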
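H1299-neo (p53-null) cells, 600/well, were pre-incubated overnight at 37C, then exposed to compounds at up to 46 uM for 24 hr at 32C. Viability was measured as ATP content by luminescence, and AC50 values came from Hill fits.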
GPR32 ag – GPR32 (DRV1) agonism, beta-arrestin recruitment. AID 1346428. CHO-K1 GPR32 beta-arrestin PathHunter luminescence, 90 min; zero percent set by DMSO-only wells. O75388. hit rate 2.5% among 48,000. activation, % at 76.9 µM;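 active means activation of at least 60% and not above a set upper limit, about 1 call in 100 departs from these limits; inconclusive means activation of 40% to 60%, or above that upper limit; inactive means activation under 40%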; further: 0% is about no effect
Target sequence (O75388 whole entry, looked up): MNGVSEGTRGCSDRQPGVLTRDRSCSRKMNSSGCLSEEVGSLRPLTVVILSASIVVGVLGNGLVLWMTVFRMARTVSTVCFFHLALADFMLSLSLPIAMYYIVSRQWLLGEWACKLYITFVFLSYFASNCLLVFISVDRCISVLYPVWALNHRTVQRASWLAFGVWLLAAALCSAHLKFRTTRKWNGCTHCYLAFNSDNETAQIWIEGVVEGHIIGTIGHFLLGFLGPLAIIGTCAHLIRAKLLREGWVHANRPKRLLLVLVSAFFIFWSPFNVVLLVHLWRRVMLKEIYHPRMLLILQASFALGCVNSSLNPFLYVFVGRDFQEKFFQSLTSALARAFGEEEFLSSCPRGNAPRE
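PathHunter enzyme-fragment complementation, CHO-K1 GPR32 stable line; 2,500 cells/well, overnight attach; cpd 90 min 37 °C 5% CO2; detection reagent 1 h RT; chemiluminescence. DMSO = EC0.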
Starred values were filed as active, the others as inactive; i = inactive; ? = inconclusive; . = no result shown; ! = not confirmed by another sample; [ ] = remark or other dose. An excerpt weighted towards active compounds, which were near 3.9% of everything screened. Unless noted, the call rests on the fitted dose curve; in most records, active means well fitted curve in the direction sought with a large enough effect; inconclusive means small, poorly fitted or top-dose-only effect, or another doubt; inactive means no such curve, though single readings can be large; an effect the other way counts as inactive or inconclusive.

SMILES	p53null 39C tox	FH mod	NTMT1 inh	GALC G270D up	p53null 32C tox	GPR32 ag
CCc1ccc(-c2nc(CS(=O)CC(=O)NCc3ccc(F)cc3)c(C)o2)cc1 (stereo not drawn)	11.7%	-0.8%	89.1µM*	i	12.4%	-14.7
Cc1ncc(NC(=O)c2cccc(C(F)(F)F)c2)cc1-c1cnc(OC2CCOCC2)c(N2CCOCC2)c1	.	.	-2.7%	.	.	.
COc1ccc(S(=O)(=O)N(CC(=O)NCc2ccccc2)c2ccc(C)cc2)cc1OC	-11.3%	-9.1%	0.6%	i	1.6%	31.2
COc1ccc(CN=C2NC(=O)CC(C(=O)Nc3ccc(F)cc3)S2)cc1 (stereo not drawn)	13.4%	.	.	.	.	.
O=C(CSc1nnc2[nH]c(=O)cc(-c3ccccc3)n12)Nc1cc(C(F)(F)F)ccc1Cl	0.794µM*	?	?	i	1.26µM*	-6.1
CC(C)(C)c1[nH]cnc1/C=c1\[nH]c(=O)/c(=C/c2ccccc2)[nH]c1=O	.	.	21.5%	.	.	.
C=C1C2CCC3C(CCC4[C@@]3(C)CCC[C@@]4(C)C(=O)O)(C2)[C@@H]1OC(=O)/C(C)=C\C (stereo partly drawn)	.	-1.1%[53.3 µM]	-15.5%[29.8 µM]	.	.	.
CC1(C(=O)O)CC[C@]2(C(=O)OC3OC(CO)C(O)C(O)C3O)CC[C@]3(C)C(=CCC4[C@@]5(C)CC[C@H](OC6OCC(O)C(O)C6OC6OC(CO)C(O)C(O)C6O)C(C)(C)C5CC[C@]43C)C2C1 (stereo partly drawn)	.	18.3%[20.6 µM]	15.2%[12.6 µM]	.	.	.
Cc1oc(-c2ccc(Cl)cc2)nc1CS(=O)CC(=O)NCc1ccc(Cl)cc1 (stereo not drawn)	-14.4%	-11.3%	-1.3%	i	1.5%	-8.8
CCCCN(CCCNC(=O)c1cc(Nc2cccc(SC)c2)nc2ccccc12)Cc1ccccc1	5.62µM*	?	3.0%	i	-18.8%	-18.1
COc1ccccc1C(=O)Nc1onc2c1CCCC2	-18.5%	-0.8%	?	i	-25.9%	-14.5
CCN(CC)C(=S)SSC(=S)N(CC)CC	.	?	3.55µM*!	i	.	92.5*!
Cc1nn(C)c2c1c(-c1ccccc1)cc(=O)n2CC(=O)NC(C)(C)C	27.1%	-5.5%	-15.2%	i	9.3%	91.5*
Oc1cccc(Nc2nc(-c3ccccc3)nc3ccccc23)c1	-16.0%	?	?	i	-3.1%	60.6*
COc1cccc(CNC(=O)CN(c2ccc(C(C)C)cc2)S(=O)(=O)c2c(C)n[nH]c2C)c1	10.1%	-13.4%	-2.2%	i	19.7%	70.8*
Cc1coc2c1CC1OC1(C)CCC1OC1(C)C2 (stereo not drawn)	.	-1.4%	1.3%[57.5 µM]	.	.	.
Cc1ccc(-c2nnc(NC(=O)c3ccc4c(c3)OCCO4)o2)c(C)c1	25.1µM*	23.6%	18.7%	i	-14.8%	-5.7
CC(C)(C)C(=O)N1CCN(c2cccc(Nc3nn4c(=O)c5ccccc5nc4s3)c2)CC1	.	.	4.6%	.	.	.
COc1cccc(N2CCN(c3ncc4c(n3)CCN(Cc3ccc(Br)cc3)C4)CC2)c1	-1.0%	-7.9%	50.1µM*	i	2.6%	-9.4
CC(=O)OC1CCC2(C)C(CCC3(C)C2CC=C2C4C(C)C(C)CCC4(C)CCC23C)C1(C)C(=O)O (stereo not drawn)	.	-23.9%[53.3 µM]	?	.	.	.
CC(C)C(=O)OC[C@@]1(N=[N+]=[N-])O[C@@H](n2ccc(N)nc2=O)[C@H](OC(=O)C(C)C)[C@@H]1OC(=O)C(C)C	.	0.1%	2.5%	.	.	.
CCN(CCCNC(=O)c1cc2cc3ccc(OC)cc3nc2s1)c1ccccc1	?	8.2%	89.1µM*	i	-14.0%	95.8*
CCOc1ccc(NC(=O)CSc2oc(-c3ccco3)nc2S(=O)(=O)c2ccc(Cl)cc2)cc1	-12.4%	-16.0%	79.4µM*	i	-11.0%	-18.6
COc1ccc(C2Nc3ccccc3C(=O)N2Cc2ccco2)cc1COc1c(C(C)C)cccc1C(C)C (stereo not drawn)	.	.	2.6%	.	.	.
COc1cc(-c2cn(C)c(=O)c3cnccc23)c(OC)cc1CN(C)C	.	.	6.4%	.	.	.
SMILES	p53null 39C tox	FH mod	NTMT1 inh	GALC G270D up	p53null 32C tox	GPR32 ag
CCCCCCCCc1ccc(CCC(N)(CO)CO)cc1	.	6.6%	44.7µM*!	.	.	.
Cc1ccc(Nc2nc(-c3ccccc3)nc3ccccc23)cc1	12.9%	?	17.3%	i	?	?
CC(C)c1c(C(=O)Nc2ccccc2)c(-c2ccccc2)c(-c2ccc(F)cc2)n1CC[C@@H](O)C[C@@H](O)CC(=O)O	.	2.6%[20.6 µM]	35.5µM*!	i	.	-2.3
Cc1nc2nncn2c(NCc2ccc(F)cc2)c1C	-1.3%	-1.3%	-1.0%	i	-1.1%	43.8
Cn1cnc2c(F)c(Nc3ccc(Br)cc3Cl)c(C(=O)NOCCO)cc21	.	5.6%	89.1µM*!	i	.	6.1
COc1ccc(S(=O)(=O)Nc2cccc(-c3ccc(N4CCCC4)nn3)c2)cc1OC	-9.9%	.	.	.	11.1%	26.5
O=C(Nc1ncc(SCCN2CCCC2)s1)[C@]1(c2ccc(S(=O)(=O)C3CC3)cc2)C[C@H]1C1CCCCC1	.	.	9.5%	.	.	.
CC(C)(C)c1ccc(-c2nc(SCC(=O)Nc3ccc(Cl)cc3)[nH]c(=O)c2C#N)cc1	3.8%	?	20µM*	i	-3.8%	2.5
COc1ccccc1Nc1cc(C)nc2nc(-c3ccccc3)nn12	0.5%	-4.4%	-13.8%	i	-2.5%	-10.6
Cc1cccc(C)c1NC(=O)CSc1nc2ccccc2c2nc(CCc3c(C)n[nH]c3C)nn12	-10.3%	-2.4%	-3.3%	i	1.6%	-13.0
Cc1cn([C@H]2C[C@H](N[S+](=O)([O-])Cc3cccc([N+](=O)[O-])c3)[C@@H](CO)O2)c(=O)[nH]c1=O	.	.	9.8%	.	.	.
CN1CCC(CNc2ccc3ncc(-c4cccc(OC(F)(F)F)c4)n3n2)CC1	.	?	15.8µM*	.	.	.
C[N+](C)(C)CC[N+]1(C)Cc2c(Cl)c(Cl)c(Cl)c(Cl)c2C1	.	-8.1%[53.3 µM]	7.94µM*	i	.	?
CC(=O)Nc1sc2c(c1-c1ccc(F)cc1)CCNC2	.	.	-5.3%	.	.	.
CCOC(=O)c1cccc(Nc2cc(-c3ccccc3)ncn2)c1	-4.6%	?	?	i	?	26.6
COc1ccc(C2=CC(c3cc(Br)ccc3F)n3c(nc4ccccc43)N2)cc1 (stereo not drawn)	11.2µM*	-4.8%	-7.4%	i	12.6µM*	-41.0
C[C@]12CC[C@H](O)CC1=CC[C@@H]1[C@@H]2CC[C@]2(C)C(c3cccnc3)=CC[C@@H]12	.	.	13.6%[57.5 µM]	.	.	.
CS(=O)c1ccc(-c2nc(-c3ccc(F)cc3)c(-c3ccncc3)[nH]2)cc1 (stereo not drawn)	.	7.5%	35.5µM*	.	.	.
COc1ccc(-c2cnc3ccc(NCc4ccc(S(N)(=O)=O)cc4)nn23)cc1OC	.	-7.5%	?	.	.	.
COc1ccc(C(=O)Nc2cc(OC)nc(OC)n2)cc1	12.6µM*	.	.	.	11.2µM*	.
O=C1CC(c2ccc(Cl)cc2)c2cc3c(cc2N1)OCCO3 (stereo not drawn)	14.1%	-18.3%	-6.5%	i	27.3%	80.4*
